# Results from PubChem BioAssay AID504333 (National Center for Advancing Translational Sciences (NCATS), 2011).
# Out of some 360,000 compounds screened, about 16,000 (4.4%) were called active. Roughly 9% stayed inconclusive and do not appear here. Calls come from the whole dose curve; as a rule, active = well fitted inhibition curve with a large enough effect; inconclusive = small, poorly fitted or top-dose-only effect; inactive = no such curve, though single readings can be large or run the other way. The entries come from a sample that favours actives as a whole.
# Target: Bromodomain adjacent to zinc finger domain protein 2B (Homo sapiens) (UniProt Q9UIF8)
# Assay: qHTS Assay for Inhibitors of BAZ2B; note: nearly all actives have a fitted effect of over 60% in size
# Settings: AlphaScreen BAZ2B-H3K14Ac peptide displacement; series mostly up to 114 µM; activity change, negative = inhibition: at the top concentration
# In short: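 BAZ2B (50 nM) with biotin-H3(5-23)K14Ac peptide (50 nM) in PBS pH 7.4, 0.01% Tween-20, preformed 30 min, then compound 30 min at room temperature; top concentration 110uM. AlphaScreen streptavidin donor/nickel chelate acceptor beads (10 ug/mL final), 20 min dark, signal read.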
# % is set by controls: 0 for no effect and ±100 for the full control effect; potency is the fitted concentration of half-maximal effect.
# Bromodomain adjacent to zinc finger domain protein 2B (Homo sapiens), sequence (Q9UIF8 whole entry, looked up, the tested form may be a part): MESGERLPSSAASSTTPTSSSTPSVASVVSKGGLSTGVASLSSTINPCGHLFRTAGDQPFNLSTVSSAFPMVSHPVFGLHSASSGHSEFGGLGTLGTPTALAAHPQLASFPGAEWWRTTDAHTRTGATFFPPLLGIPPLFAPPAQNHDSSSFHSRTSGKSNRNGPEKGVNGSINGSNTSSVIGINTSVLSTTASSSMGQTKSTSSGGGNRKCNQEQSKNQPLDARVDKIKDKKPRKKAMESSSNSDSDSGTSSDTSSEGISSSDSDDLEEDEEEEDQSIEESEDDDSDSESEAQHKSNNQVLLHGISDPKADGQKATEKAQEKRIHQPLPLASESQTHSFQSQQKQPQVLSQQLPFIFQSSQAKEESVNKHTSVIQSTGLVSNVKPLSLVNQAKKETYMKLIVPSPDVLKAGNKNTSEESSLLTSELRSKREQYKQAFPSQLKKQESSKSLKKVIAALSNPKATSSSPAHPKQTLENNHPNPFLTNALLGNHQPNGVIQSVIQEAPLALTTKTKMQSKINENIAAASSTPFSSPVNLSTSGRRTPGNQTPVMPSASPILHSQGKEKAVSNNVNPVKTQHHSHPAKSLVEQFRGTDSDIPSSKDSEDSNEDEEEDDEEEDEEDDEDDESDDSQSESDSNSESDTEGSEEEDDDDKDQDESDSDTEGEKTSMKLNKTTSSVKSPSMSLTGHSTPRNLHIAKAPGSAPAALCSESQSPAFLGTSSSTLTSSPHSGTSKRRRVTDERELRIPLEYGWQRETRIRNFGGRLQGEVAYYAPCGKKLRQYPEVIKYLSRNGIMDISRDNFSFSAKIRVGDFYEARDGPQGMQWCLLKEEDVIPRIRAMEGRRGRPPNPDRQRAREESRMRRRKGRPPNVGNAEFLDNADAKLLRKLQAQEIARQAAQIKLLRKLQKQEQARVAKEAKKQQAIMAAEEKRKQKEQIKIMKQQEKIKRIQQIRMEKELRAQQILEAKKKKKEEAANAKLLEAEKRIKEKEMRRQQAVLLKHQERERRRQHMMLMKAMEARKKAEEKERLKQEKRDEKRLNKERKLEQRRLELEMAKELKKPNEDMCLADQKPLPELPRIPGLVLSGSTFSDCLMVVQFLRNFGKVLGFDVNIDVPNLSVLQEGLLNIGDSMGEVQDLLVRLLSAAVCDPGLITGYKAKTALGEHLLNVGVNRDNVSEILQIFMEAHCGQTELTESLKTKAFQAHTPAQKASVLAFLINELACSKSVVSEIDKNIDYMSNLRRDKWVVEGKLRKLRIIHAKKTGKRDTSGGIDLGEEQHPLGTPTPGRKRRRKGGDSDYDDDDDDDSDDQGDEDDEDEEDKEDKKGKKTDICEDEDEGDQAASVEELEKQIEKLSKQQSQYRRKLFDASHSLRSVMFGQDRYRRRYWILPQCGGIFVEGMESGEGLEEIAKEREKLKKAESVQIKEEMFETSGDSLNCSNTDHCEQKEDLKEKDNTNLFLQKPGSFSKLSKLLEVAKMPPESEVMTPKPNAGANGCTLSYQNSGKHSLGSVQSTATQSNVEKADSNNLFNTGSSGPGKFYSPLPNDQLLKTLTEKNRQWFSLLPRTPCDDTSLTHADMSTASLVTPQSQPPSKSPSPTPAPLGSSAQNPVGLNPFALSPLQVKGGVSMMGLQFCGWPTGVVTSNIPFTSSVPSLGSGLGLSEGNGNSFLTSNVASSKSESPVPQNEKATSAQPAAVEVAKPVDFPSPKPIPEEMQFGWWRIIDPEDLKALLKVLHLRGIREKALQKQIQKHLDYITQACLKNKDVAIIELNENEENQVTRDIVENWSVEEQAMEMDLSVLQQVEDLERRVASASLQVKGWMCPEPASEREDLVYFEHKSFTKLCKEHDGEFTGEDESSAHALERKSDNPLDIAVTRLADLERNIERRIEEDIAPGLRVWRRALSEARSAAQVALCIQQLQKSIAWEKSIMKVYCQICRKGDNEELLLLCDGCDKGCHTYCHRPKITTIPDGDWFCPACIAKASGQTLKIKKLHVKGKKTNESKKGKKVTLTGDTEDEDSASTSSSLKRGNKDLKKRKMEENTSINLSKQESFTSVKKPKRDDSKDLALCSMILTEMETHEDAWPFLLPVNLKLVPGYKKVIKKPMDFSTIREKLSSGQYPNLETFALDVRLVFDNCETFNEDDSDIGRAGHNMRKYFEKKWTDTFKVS
SMILES,"activity change, negative = inhibition",Potency
COc1ccc2ccccc2c1/C=N/NC(=O)c1cc(C)[nH]n1,-26% (inactive),–
CCCc1cc(=O)n2[nH]c(NCc3ccc(CC)cc3)nc2n1,-3.81% (inactive),–
CCn1c2ccccc2c2cc(NC(=O)COC(=O)c3ccccc3Br)ccc21,-36.9% (inactive),–
COc1cccc2cc(-c3nc(Cl)c4c5c(sc4n3)CC(C)CC5)c(=O)oc12 (stereo unspecified),6.24% (inactive),–
CC1=CC(C)(C)Nc2ccc(OC(=O)CN3C(=O)C4CCCCC4C3=O)cc21 (stereo unspecified),–,56.2 µM (active)
COc1cc(NC(=O)c2nc3ccccc3nc2C)cc(OC)c1OC,-17.8% (inactive),–
CN(Cc1ccccc1)c1ncnc2onc(-c3ccc(F)cc3)c12,35.9% [at 57.1 µM] (inactive),–
Cn1c(COc2ccc(Cl)cc2)nc2ccccc2c1=O,–,50.1 µM (active)
Cc1ccccc1NC(=O)c1cc(S(=O)(=O)Nc2cccc(C(=O)O)c2)ccc1Cl,-0.0282% (inactive),–
Clc1cccc(-c2nc3nc4ccccc4nc3n2Cc2ccco2)c1,-8.99% (inactive),–
O=C(CNCCC1=CCCCC1)Nc1ccccc1N1CCCCCC1,–,56.2 µM (active)
Cc1ccsc1CN(C(=O)c1oc2ccc(Br)cc2c1C)C1CCS(=O)(=O)C1 (stereo unspecified),-15.3% (inactive),–
Cc1ccc2c(=O)c(C(=O)c3ccc(Cl)cc3)cn(CC(=O)NC3CCCCC3)c2n1,8.9% [at 57.1 µM] (inactive),–
Cc1cc(OCC(=O)Nc2ncn[nH]2)c(C)c(C)c1Br,0.164% (inactive),–
Cc1nnc(SCC(=O)Nn2cnnc2)s1,-2.33% (inactive),–
COc1ccc(-c2noc(CSc3nc4ccc(C)cc4[nH]3)n2)cc1,-9.25% (inactive),–
Cc1ccccc1CN1CCC(CNC(=O)c2cc3ccc4cccnc4c3[nH]2)CC1,15.2% [at 57.1 µM] (inactive),–
Cn1c2ccccc2c(=O)c2c(=O)n(Cc3ccco3)c(COc3ccccc3)nc21,–,56.2 µM (active)
Cc1cccc(N2CCN(c3c(CN4CCCC4)c(=O)oc4ccccc34)CC2)c1C,-9.79% (inactive),–
Cc1nc2ccc(S(=O)(=O)N(CC(=O)Nc3ccc(F)cc3)Cc3ccccc3)cc2s1,-13% (inactive),–
Cc1ccccc1CCNC(=O)C1CCN(c2nc3ccccc3nc2C(F)(F)F)CC1,-0.372% (inactive),–
COc1ccc(NC(=O)CSc2nc(N)c(-c3ccccc3)c(=O)[nH]2)cc1,0.717% (inactive),–
COc1cccc(C(=O)N(Cc2cccc(Cl)c2)Cc2ccco2)c1,27% (inactive),–
N/C(=N\OC(=O)Cc1ccccc1[N+](=O)[O-])c1ccc(Br)cc1,-23.2% (inactive),–
O=C1N=C(N2CCCC2)S/C1=C\c1cccc(Br)c1,-1.32% (inactive),–
Oc1c(CN2CCCC2)cc(COCc2ccccc2)c2cccnc12,–,17.8 µM (active)
